Screening data as filed in PubChem.
IL-1B inflam inh: blocks inflammasome-driven IL-1 beta release. THP-1 LPS/ATP IL-1B secretion, AlphaLISA, 16 h; active compounds read low. activity change, % at 57.5 µM. 360,000 compounds, 4.7% hits. AID 743279; in the data active = activity change below about -50%; inconclusive = mostly about -30% to -49%
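Secreted IL-1B measured by AlphaLISA bead assay after 16 h compound exposure of THP-1 cells; compounds (final up to 57.5 uM) added 1 h before LPS (250 ng/mL) and ATP (1.25 mM) stimulation; lower signal means less secretion.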
TDP1 inh: blocks human tyrosyl-DNA phosphodiesterase 1; recombinant TDP1, AlphaScreen DNA substrate cleavage; Potency, µM (series often up to 130 µM), actives largely listed as inhibitors; 350,000 compounds, 0.28% hits; note: nearly all actives have a fitted effect of over 40% in size
Target sequence (Q9NUW8 whole entry, looked up): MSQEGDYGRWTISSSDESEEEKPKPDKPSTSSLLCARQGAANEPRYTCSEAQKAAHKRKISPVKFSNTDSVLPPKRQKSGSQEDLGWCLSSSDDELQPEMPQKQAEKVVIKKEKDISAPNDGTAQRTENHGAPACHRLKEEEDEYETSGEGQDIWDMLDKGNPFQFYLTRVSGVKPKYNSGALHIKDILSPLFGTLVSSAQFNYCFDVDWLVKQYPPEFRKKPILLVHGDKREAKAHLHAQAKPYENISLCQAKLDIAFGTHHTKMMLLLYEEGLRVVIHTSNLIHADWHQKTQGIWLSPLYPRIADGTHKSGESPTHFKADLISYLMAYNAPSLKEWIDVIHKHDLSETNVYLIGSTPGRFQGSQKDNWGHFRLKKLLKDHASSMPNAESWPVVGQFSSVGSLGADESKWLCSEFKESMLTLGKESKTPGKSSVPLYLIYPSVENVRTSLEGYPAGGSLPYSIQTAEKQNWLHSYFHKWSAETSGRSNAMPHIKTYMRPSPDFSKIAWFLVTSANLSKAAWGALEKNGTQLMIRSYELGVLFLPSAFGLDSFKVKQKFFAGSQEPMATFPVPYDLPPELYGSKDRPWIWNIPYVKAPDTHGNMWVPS
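AlphaScreen read-out: signal falls as enzyme removes the 3' tyrosine-FITC from a 5'-biotinylated DNA oligo (15 nM, 5 min, RT). Enzyme was E. coli-made recombinant Tdp1 at 1 nM, exposed to compound for 15 min beforehand; beads 10 ug/ml, 10 min.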
TGFb inhibitor: inhibitors of TGF-b signaling; Potency, µM (titrated, usually from 46.1 µM), actives largely listed as inhibitors; HepG2 CAGA-GFP TGF-b/SMAD3 reporter, GFP fluorescence, 18 h; TGF-beta stimulated, 500 pg/mL final; 410,000 compounds, 1.2% hits; AID 588855; note: nearly all actives have a fitted effect of over 65% in size
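Read-out: total well GFP (ex488/em500-530) summed from mean per-cell fluorescence. Cells: HEPG2 CAGA-GFP, 1% FBS DMEM, 18 h at 37 degrees C with 500 pg/mL final TGF-beta. Unstimulated wells served as the full-inhibition control; stimulated DMSO wells = 0%.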
HepG2 viability: kills HepG2 cells in TGF-b inhibitor counter-screen; 410,000 compounds, 0.76% hits; AID 588856; HepG2 CAGA-GFP viability, ATP luminescence, 18 h; Potency, µM (top dose mostly 46.1 µM), most hits filed as cytotoxic
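CellTiter-Glo luminescence gave cytotoxicity after 18 hours at 37 degrees C. The cells were HepG2 CAGA-GFP in 1% FBS DMEM, stimulated with 500 pg/mL TGF-beta after compound addition. %Activity was normalised to no-cell wells (complete cell-killing) and DMSO (no toxicity), and curves were fitted and classified.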
DT40 TDP1 CPT: DT40-hTDP1 cell growth loss with CPT | chicken DT40 Tdp1-/-;hTDP1 cells + 20 nM CPT, ATP luminescence, 48 h | Potency, µM (top dose mostly 46.2 µM), most hits filed as inhibitors | 420,000 compounds, 12% hits | AID 686979; note: nearly all actives have a fitted effect of over 55% in size
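Chicken DT40 Tdp1-/- cells stably complemented with human TDP1 were seeded at 400 cells/well in medium containing 20 nM camptothecin, exposed to pin-transferred compounds, and grown at 37 °C for at least 48 hr. Viability was read as ATP luminescence.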
TDP1 cell noCPT: qHTS for Inhibitors of human tyrosyl-DNA phosphodiesterase 1 (TDP1): qHTS in cells in absence of CPT | AID 686978, 2013 | DT40 Tdp1-/- hTDP1 cells, no CPT, ATP luminescence, 48 h | 420,000 compounds, 15% hits | Potency, µM (top dose mostly 46.2 µM), usual class: inhibitors; note: nearly all actives have a fitted effect of over 55% in size
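Cells were dispensed at 400 per well, compounds added by pin tool, plates incubated ≥48 hr at 37 °C, then CellTiter-Glo added for 30 min at room temperature before luminescence reading. Line: DT40 Tdp1-/- complemented with hTDP1; camptothecin omitted.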
Hits are given with their value; – = inactive; ? = inconclusive; · = no result given; ! = repeats disagree; [ ] = dose if it differs, or a comment. Shown are actives, neighbours in structure and some others; about 19% of the full set was active somewhere. Unless noted, calls come from the whole dose curve; as a rule, active = well fitted curve in the direction sought with a large enough effect; inconclusive = small, poorly fitted or top-dose-only effect, or another doubt; inactive = no such curve, though single readings can be large; an effect the other way counts as inactive or inconclusive.

SMILES | IL-1B inflam inh | TDP1 inh | TGFb inhibitor | HepG2 viability | DT40 TDP1 CPT | TDP1 cell noCPT
O=C1Nc2ccccc2/C1=C/c1ccccc1Cl | – | · | ? | – | – | ?
Cc1nccn1CCCN1C(=O)OC2(CCCCC2)C1(C)O (configuration not stated) | – | – | – | – | ? | 20.6µM
O=C(NC1CC(=O)N(c2ccc(F)cc2)C1)C(c1ccccc1)c1ccccc1 (configuration not stated) | · | – | – | – | ? | ?
CC[C@]12c3[nH]c4ccccc4c3CCN1C(=O)C(CC(=O)NCCC1=CCCCC1)C[C@@H]2C(=O)N1CCN(C(=O)C2CC2)CC1 (some centres not stated) | – | – | – | – | 18µM | 16µM
O=[N+]([O-])c1ccc(S(=O)(=O)NCCS(=O)(=O)N2CCN(c3ccccc3)CC2)cc1 | – | – | – | – | ? | 16µM
COc1ccc(Cl)cc1NC(=O)CSC1=Nc2ccccc2C2=NC(CC(=O)NC3CCCCC3)C(=O)N12 (configuration not stated) | · | –[12.3 µM] | ? | – | 18.4µM | –
NS(=O)(=O)c1ccc(NC(=O)CSc2nc3ccccc3[nH]2)cc1 | – | – | – | – | – | –
CN(C)C1=NCCN1CCc1cccc(F)c1 | – | · | – | – | – | –
COc1ccc(-c2cc(=O)c3c(OC)c(OC)c(OC)c(OC)c3o2)cc1OC | – | – | – | – | 21µM | 21µM
CC(=O)NC(c1ccccc1)c1nc(-c2ccc(C)c(C)c2)cs1 (configuration not stated) | ? | · | – | – | 16µM | 18µM
COc1ccc2nc(SCC(N)=O)cc(C)c2c1 | – | – | ? | – | – | –
Cc1ccc(C(=O)Nc2cccc(S(=O)(=O)N3CCCCC3)c2)cc1[N+](=O)[O-] | ? | – | ? | – | 16µM | ?
COc1cc(Cl)c(C)cc1NC(=O)CCCN1C(=O)C(c2ccccc2)Oc2cccnc21 (configuration not stated) | · | – | – | – | 26µM | 21µM
COCC(=O)N1CCC(Oc2ccc(C(=O)N3C[C@@H]4CCC[C@H]3C4)cc2)CC1 | – | · | – | – | – | –
CCc1nc2c(OCC(N)=O)cccn2c1N(C)C(=O)C(C)C | – | · | – | – | – | –
CCc1ccc(Cn2nnc3c(=O)[nH]c(C4CCCN(C(=O)c5cccc(Cl)c5)C4)nc32)cc1 (configuration not stated) | · | – | ? | – | ? | ?
COC(=O)c1scc(C)c1NC(=O)c1ccc(Cl)cc1 | – | · | – | – | – | ?
COC(=O)c1cc(-c2ccccc2)sc1NC(=O)CN1C(=O)c2ccccc2C1=O | -62 | – | – | – | – | –
Clc1cccc(-c2nc(NCCN3CCOCC3)c3ccccc3n2)c1 | -86 | – | – | – | ? | ?
CSc1cccc(NC(=O)C2CCCN(C(=O)c3cnn(-c4ccc(F)cc4)c3-n3cccc3)C2)c1 (configuration not stated) | · | – | 17.8µM | – | 18.4µM | 16.4µM
C#CCN1N=C(c2ccc(C)cc2)CSC1=O | ? | · | – | – | – | –
COc1ccccc1C1CN(CC(=O)N2CCC(N3CCOCC3)CC2)Cc2ccccc2O1 (configuration not stated) | · | · | · | · | –[9.04 µM] | –
O=C(CSc1nnnn1-c1ccc(Cl)cc1)Nc1cccnc1Cl | – | – | – | – | 23µM | ?
CCN(Cc1ccc(OC)c(COC)c1)CC1CCCN(CCc2cccc(F)c2)C1 (configuration not stated) | ? | · | – | – | ? | ?
CCC1CCCCN1CCCNC(=O)c1cc2c(Cl)nc3ccc(C)cc3c2s1 (configuration not stated) | · | – | – | – | 5.2µM | 4.6µM
SMILES | IL-1B inflam inh | TDP1 inh | TGFb inhibitor | HepG2 viability | DT40 TDP1 CPT | TDP1 cell noCPT
COc1ccc(NC(=O)NNC(=O)COc2ccc([N+](=O)[O-])c(C)c2)cc1OC | – | – | – | – | – | –
Nc1nnc2c(n1)CCCC2 | – | ? | – | – | – | –
CC(=O)Nc1ccc(N2CCOCC2)c(Cl)c1 | – | – | – | – | – | –
COc1ccc(CNCC(=O)Nc2cccc(S(N)(=O)=O)c2)cc1 | – | – | – | – | – | –
Fc1ccc(NC(=S)SCc2ccc3c(c2)OCO3)cc1F | – | · | ? | – | ? | 18µM
Cn1c(N)c(S(=O)(=O)N2CCN(c3ccccc3Cl)CC2)c(=O)n(C)c1=O | – | – | – | – | – | –
CC(=O)Oc1c(Cl)cc(N(C(C)=O)S(=O)(=O)c2ccccc2)c2ccccc12 | – | · | ? | – | 10µM | 4.6µM
Cc1cccc(C(=O)c2cn[nH]c2-c2ccc(C)cc2O)c1 | – | · | ? | – | – | –
COC(=O)C1CCN(c2nc(CN(C)C3CCOC3)nc3cc(OC)c(OC)cc23)CC1 (configuration not stated) | · | · | · | · | –[9.04 µM] | –
N#CC(=C(c1ccccc1)c1ccccc1)c1ccccc1 | – | · | – | – | – | ?
